Experiment [1] has as its target Inward rectifier potassium channel 2 (Mus musculus) (UniProt P35561). As to the kind of experiment: mouse Kir2.1 channel blockers, retest, confirmation, cell-based, FluxOR thallium flux, duplicate (AID 2032). The settings on record: Kir2.1-expressing cells, FluxOR thallium flux fluorescence, at 10 µM; hits give low values.
Experiment [2] is described as follows: nonspecific thallium flux effects in parental HEK293 cells, confirmation, counter-screen for Kir2.1 inhibitor project, cell-based, FluxOR thallium flux, duplicate, single concentration (AID 2105;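 active = dye signal at least 3 control SD above or below untreated wells in both duplicates, raw fluorescence within 3, either direction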). The settings on record: FluxOR thallium flux fluorescence, at 10 µM; 0% = unstimulated blank wells. (A counterscreen serves to expose hits that act by an unwanted route or on another target.)

A short description of experiment [3]: nonspecific thallium flux increase in parental CHO-K1, confirmation, counter-screen for KCNQ2 potentiator project, cell-based, FluxOR thallium flux, duplicate (AID 2282;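 active = signal rise of at least 3 SD above the untreated control mean, in both duplicate wells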;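 note: counter screen of KCNQ2 potentiator hits so any rise reflects channel-independent effects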). The following applies: parental CHO-K1 cells, FluxOR thallium flux fluorescence; at 10 µM; hits give high values; zero = vehicle mean+3SD, 100% = vehicle-minus-blank window.
Experiment [4] has as its target Potassium voltage-gated channel subfamily KQT member 1 (Homo sapiens) (UniProt P51787). As to the kind of experiment: human KCNQ1 channel potentiation off-target, confirmation, selectivity assay for KCNQ2 potentiator project, cell-based, CHO, FluxOR thallium flux (AID 2283;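 active = fluorescence ratio rise of at least 3 SD of vehicle wells above their mean, in both replicate wells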;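 note: 0% = vehicle mean plus 3 SD and 100% = vehicle minus unstimulated blank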). The settings on record: CHO KCNQ1 stable, FluxOR thallium flux fluorescence; at 10 µM; hits give high values; beyond 3SD, as % of vehicle-control signal.

In experiment [5] the target is Potassium voltage-gated channel subfamily KQT member 2 (Rattus norvegicus) (UniProt O88943). As to the kind of experiment: rat KCNQ2 channel potentiators, confirmation, cell-based, CHO, FluxOR thallium flux, duplicate (AID 2287;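 active = fluorescence ratio rising 3 SD or more over the vehicle control mean in both replicates, plus primary screen hit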;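 note: peak minus minimum thallium fluorescence divided by baseline after K/Tl stimulus; 0% = vehicle mean plus 3 SD and 100% = vehicle minus unstimulated blank difference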). The following applies: CHO-KCNQ2 cells, FluxOR thallium flux fluorescence; at 10 µM; hits give high values.
Potassium voltage-gated channel subfamily KQT member 2 (Rattus norvegicus), sequence (O88943 whole entry, looked up): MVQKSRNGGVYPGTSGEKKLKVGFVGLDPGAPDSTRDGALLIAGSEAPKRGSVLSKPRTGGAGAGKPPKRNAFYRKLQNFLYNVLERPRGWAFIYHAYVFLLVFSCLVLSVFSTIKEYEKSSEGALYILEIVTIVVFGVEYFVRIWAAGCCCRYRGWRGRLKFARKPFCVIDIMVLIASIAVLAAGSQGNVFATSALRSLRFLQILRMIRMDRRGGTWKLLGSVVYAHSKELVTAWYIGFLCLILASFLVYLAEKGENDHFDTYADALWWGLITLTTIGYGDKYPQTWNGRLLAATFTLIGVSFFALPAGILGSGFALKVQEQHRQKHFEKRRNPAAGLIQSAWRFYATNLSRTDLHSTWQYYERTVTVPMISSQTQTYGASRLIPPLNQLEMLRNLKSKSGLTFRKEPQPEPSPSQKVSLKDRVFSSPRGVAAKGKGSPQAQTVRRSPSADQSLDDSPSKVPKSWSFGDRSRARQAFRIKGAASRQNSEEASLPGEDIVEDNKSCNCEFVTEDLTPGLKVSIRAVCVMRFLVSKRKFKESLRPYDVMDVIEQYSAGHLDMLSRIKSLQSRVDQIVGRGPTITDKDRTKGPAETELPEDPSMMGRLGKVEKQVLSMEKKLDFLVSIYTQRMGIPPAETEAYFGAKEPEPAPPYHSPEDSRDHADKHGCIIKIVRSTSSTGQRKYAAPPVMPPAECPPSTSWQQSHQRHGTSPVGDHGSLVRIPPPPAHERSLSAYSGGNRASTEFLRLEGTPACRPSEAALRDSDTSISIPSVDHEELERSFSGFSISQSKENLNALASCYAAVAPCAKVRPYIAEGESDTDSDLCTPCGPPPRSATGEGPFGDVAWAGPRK
The target of experiment [6] is Inward rectifier potassium channel 2 (Mus musculus) (UniProt P35561). As to the kind of experiment: PubChem AID 2345.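 Note: 0% = vehicle mean plus 3 SD and 100% = vehicle minus no-stimulus blank window.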 The following applies: HEK293 Kir2.1, FluxOR thallium flux fluorescence; at 10 µM; hits give high values.
Inward rectifier potassium channel 2 (Mus musculus), sequence (P35561 whole entry, looked up): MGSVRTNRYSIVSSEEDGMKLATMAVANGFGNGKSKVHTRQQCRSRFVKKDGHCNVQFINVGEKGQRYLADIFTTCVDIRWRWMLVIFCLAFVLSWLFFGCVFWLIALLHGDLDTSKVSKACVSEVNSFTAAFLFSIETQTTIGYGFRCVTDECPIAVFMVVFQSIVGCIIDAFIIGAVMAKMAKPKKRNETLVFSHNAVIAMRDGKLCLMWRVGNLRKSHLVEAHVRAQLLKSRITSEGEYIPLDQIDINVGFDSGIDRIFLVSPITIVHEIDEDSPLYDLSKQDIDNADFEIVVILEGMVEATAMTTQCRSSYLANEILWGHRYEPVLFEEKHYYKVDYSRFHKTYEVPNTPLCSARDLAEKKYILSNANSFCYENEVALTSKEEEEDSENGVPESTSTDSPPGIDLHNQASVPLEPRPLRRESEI
Experiment [7] deals with TRPC4 beta (transient receptor potential cation channel C4), mouse. As to the kind of experiment: activators of mouse TRPC4 channel, confirmation, cell-based, Fluo4 calcium, HEK293 TRPC4beta/mu-opioid, duplicates, 10 µM (AID 2426;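 active = fluorescence ratio normalized to control raised more than 50% in primary screen plus both repeat runs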). The following applies: Fluo4 calcium fluorescence, at 10 µM; hits give high values.
The subject of experiment [8] is transient receptor potential cation channel C4 beta (TRPC4), mouse. As to the kind of experiment: activators of mouse TRPC4 channel, confirmation, cell-based, second round, Fluo4, HEK293 TRPC4beta/mu-opioid, 1 µM (AID 2461;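 active = primary screen active and over 50% activation in each of two duplicate runs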). The settings on record: Fluo4 calcium fluorescence, at 1 µM; hits give high values.
Experiment [9] relates to TRPC4 (transient receptor potential cation channel C4 beta), mouse. As to the kind of experiment: positive allosteric modulators of mouse TRPC4, confirmation, cell-based, second round, Fluo-4, HEK293 TRPC4beta/mu-opioid, 1 µM (AID 2554;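 active = primary screen hit whose fluorescence ratio, in both repeats, exceeds the weak agonist control mean by 3 SD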). The following applies: DAMGO EC20, Fluo-4 calcium flux, at 1 µM; hits give high values.
Experiment [10] has as its system TRPC4 beta (transient receptor potential cation channel C4), mouse. As to the kind of experiment: positive allosteric modulators of mouse TRPC4, confirmation, cell-based, Fluo-4, HEK293 TRPC4beta/mu-opioid (AID 2555;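 active = primary screen hit whose calcium fluorescence ratio, in both repeats, exceeds the weak agonist control mean by 3 SD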). The following applies: DAMGO EC20, Fluo-4 calcium flux, at 10 µM; hits give high values.
Experiment [11] deals with Short transient receptor potential channel 4 (Mus musculus) (UniProt Q9QUQ5). As to the kind of experiment: inhibitors of mouse TRPC4 channel, confirmation, cell-based, Fluo4, HEK293 TRPC4beta/mu-opioid (AID 2636;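 active = calcium signal cut by more than 3 SD below the full-agonist control yet still positive, in both repeats and the earlier primary screen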). The settings on record: DAMGO, Fluo4 calcium flux, at 10 µM; hits give high values. On the technique in general: Calcium flux is commonly read through the fluorescence of an indicator in the cells.
Short transient receptor potential channel 4 (Mus musculus), sequence (Q9QUQ5 whole entry, looked up): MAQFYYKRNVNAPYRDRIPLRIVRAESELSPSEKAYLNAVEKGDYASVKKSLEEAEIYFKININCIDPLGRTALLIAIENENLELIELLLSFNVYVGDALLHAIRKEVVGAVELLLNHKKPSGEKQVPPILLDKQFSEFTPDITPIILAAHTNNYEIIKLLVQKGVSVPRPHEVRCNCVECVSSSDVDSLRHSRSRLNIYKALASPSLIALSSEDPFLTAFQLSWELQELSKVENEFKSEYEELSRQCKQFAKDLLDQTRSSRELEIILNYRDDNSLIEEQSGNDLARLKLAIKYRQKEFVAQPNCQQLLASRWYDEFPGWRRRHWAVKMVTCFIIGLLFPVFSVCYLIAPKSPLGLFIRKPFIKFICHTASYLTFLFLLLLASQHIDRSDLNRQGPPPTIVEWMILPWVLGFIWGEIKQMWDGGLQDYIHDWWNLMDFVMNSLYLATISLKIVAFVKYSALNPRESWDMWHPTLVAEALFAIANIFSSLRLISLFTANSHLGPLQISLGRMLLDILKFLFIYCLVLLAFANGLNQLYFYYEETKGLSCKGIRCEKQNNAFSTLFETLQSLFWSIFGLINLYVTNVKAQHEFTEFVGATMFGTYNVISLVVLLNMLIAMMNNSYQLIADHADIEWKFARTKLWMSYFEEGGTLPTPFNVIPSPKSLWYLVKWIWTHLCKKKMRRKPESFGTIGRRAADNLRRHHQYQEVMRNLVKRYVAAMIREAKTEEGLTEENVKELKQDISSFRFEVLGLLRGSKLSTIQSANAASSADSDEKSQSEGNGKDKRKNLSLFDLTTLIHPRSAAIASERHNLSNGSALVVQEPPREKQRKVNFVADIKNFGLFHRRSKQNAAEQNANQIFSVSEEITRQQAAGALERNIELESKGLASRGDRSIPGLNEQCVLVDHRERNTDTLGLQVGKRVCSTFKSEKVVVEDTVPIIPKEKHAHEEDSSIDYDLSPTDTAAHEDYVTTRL

Experiment [12] shares this target. As to the kind of experiment: inhibitors of mouse TRPC4 channel, confirmation, cell-based, second round, Fluo4, HEK293 TRPC4beta/mu-opioid, 1 µM (AID 2637;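 active = calcium signal ratio cut to more than 3 SD under the fully stimulated control mean yet still positive, in both repeats and the primary screen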). The following applies: Fluo4 calcium flux, DAMGO, at 1 µM; hits give high values.
Experiment [13] has the same target. As to the kind of experiment: mouse TRPC4 channel activators, dose response, cell-based, HEK293 TRPC4/mu-opioid, Fluo-4 calcium (AID 434937;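 active = primary screen activator hit with a dose response curve and TRPC4 channel activation at any tested dose; inactive = no activation, no dose response, or not a primary hit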).
Experiment [14] has the same target. As to the kind of experiment: TRPC4 positive allosteric modulators, dose response, cell-based, HEK293 TRPC4/mu-opioid, Fluo-4 calcium, EC20 DAMGO (AID 434941;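 active = earlier screen potentiator hit that boosts the TRPC4 ion channel at some dose, with a dose response; inactive = no potentiation, no dose response, or not a prior hit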;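 note: calcium entry triggered by an EC20 dose of DAMGO at the co-expressed mu-opioid receptor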).
The target is the same in experiment [15]. As to the kind of experiment: mouse TRPC4 channel inhibitors, dose response, cell-based, HEK293 TRPC4/mu-opioid, Fluo-4 calcium (AID 434942;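 active = primary screen inhibitor hit that blocks the TRPC4 channel at some tested dose, yielding a dose curve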).
Experiment [16] concerns the target Short transient receptor potential channel 6 (Mus musculus) (UniProt Q61143). As to the kind of experiment: inhibition of mouse TRPC6 channel, confirmation, selectivity assay for TRPC4 inhibitor project, cell-based, HEK293, membrane potential dye, duplicate (AID 434948;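 active = active in primary screen and both duplicates, each dropping signal beyond three positive-control SD with fluorescence still positive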). The following applies: HEK293 TRPC6, membrane potential dye fluorescence, at 10 µM, stimulated with maximal-effect acetylcholine; hits give high values.

Experiment [17] shares this target. As to the kind of experiment: activation of mouse TRPC6 channel, confirmation, selectivity assay for TRPC4 activator project, cell-based, HEK293, membrane potential dye, duplicate (AID 434950;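 active = membrane potential signal rise above negative control mean plus 3 SD in both duplicates, also active in the earlier TRPC4 screen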). The settings on record: HEK293 TRPC6, membrane potential fluorescence, at 10 µM; hits give high values.
Experiment [18] shares this target. As to the kind of experiment: TRPC6 potentiation by TRPC4 potentiator hits, confirmation, selectivity assay for TRPC4 potentiator project, HEK293 cells, membrane potential dye, duplicate (AID 434952;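 active = compound raising the membrane signal above positive-control mean plus 3 SD in both repeats, and a primary screen hit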). The following applies: HEK293 TRPC6, membrane potential dye fluorescence, at 10 µM, maximal acetylcholine added after compound; hits give high values.
Experiment [19] concerns the target Short transient receptor potential channel 4 (Mus musculus) (UniProt Q9QUQ5). As to the kind of experiment: calcium flux activators in TRPC4/5HT1a cells, counter-screen for TRPC4 activator project, cell-based, second counter screen, HEK293 TRPC4/5HT1a, Fluo-4 (AID 434977;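 active = calcium signal rise above buffer-control mean plus 5 SD in both duplicates, and also a hit in the primary screen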). The settings on record: Fluo-4 calcium flux, at 10 µM; hits give high values.
Experiment [20] is described as follows: calcium flux inhibitors in TRPC4/5HT1a cells, confirmation, counter-screen for TRPC4 inhibitor project, cell-based, second counter screen, HEK293 TRPC4/5HT1a, Fluo-4 (AID 434978;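 active = primary screen active whose calcium signal fell more than 3 SD beyond the full-serotonin control mean in both duplicate plates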;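 note: serotonin given first at submaximal then at maximal dose after compound preincubation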). The settings on record: Fluo-4 calcium flux, at 10 µM, serotonin added to trigger calcium flux; hits give high values.
In experiment [21] the test system is TRPC4 (mouse), co-expressed with 5HT1a in HEK293. As to the kind of experiment: calcium flux potentiators in TRPC4/5HT1a cells, confirmation, counter-screen for TRPC4 potentiator project, cell-based, second counter screen, HEK293 TRPC4/5HT1a, Fluo-4 (AID 434979;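 active = signal rise over 3 SD above mean of control wells given weak agonist, in both repeats and first screen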). The following applies: Fluo-4 calcium flux, at 10 µM, serotonin added at its EC20 dose; hits give high values.

Experiment [22] in a line: calcium flux activation in mu-opioid HEK293 cells, confirmation, counter-screen for TRPC4 activator project, cell-based, HEK293 mu-opioid receptor line (AID 449723;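 active = hit in primary screen, with calcium signal over 5 SD above buffer well mean in both duplicates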;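 note: counter screen cells carry the mu-opioid receptor alone and lack TRPC4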). The settings on record: Fluo-4 calcium fluorescence, at 10 µM; hits give high values.
A short description of experiment [23]: calcium flux enhancement in mu-opioid HEK293 cells, confirmation, counter-screen for TRPC4 allosteric potentiator project, cell-based, HEK293 mu-opioid receptor line (AID 449724;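 active = calcium signal rise more than 3 SD above the low-dose agonist control mean, in both duplicate plates and the primary screen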;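 note: HEK293 cells carrying mu-opioid receptor only with no TRPC4 channel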). The settings on record: Fluo-4 calcium flux, at 10 µM, compound added before EC20 DAMGO stimulus; hits give high values.

Values without a mark were called inactive. For some of these results: Entries with a potency or affinity are not part of this list. Some of the results follow. Calls of active or inactive are those of the source.

Potassium voltage-gated channel subfamily KQT member 1 (Homo sapiens), sequence (P51787 whole entry, looked up): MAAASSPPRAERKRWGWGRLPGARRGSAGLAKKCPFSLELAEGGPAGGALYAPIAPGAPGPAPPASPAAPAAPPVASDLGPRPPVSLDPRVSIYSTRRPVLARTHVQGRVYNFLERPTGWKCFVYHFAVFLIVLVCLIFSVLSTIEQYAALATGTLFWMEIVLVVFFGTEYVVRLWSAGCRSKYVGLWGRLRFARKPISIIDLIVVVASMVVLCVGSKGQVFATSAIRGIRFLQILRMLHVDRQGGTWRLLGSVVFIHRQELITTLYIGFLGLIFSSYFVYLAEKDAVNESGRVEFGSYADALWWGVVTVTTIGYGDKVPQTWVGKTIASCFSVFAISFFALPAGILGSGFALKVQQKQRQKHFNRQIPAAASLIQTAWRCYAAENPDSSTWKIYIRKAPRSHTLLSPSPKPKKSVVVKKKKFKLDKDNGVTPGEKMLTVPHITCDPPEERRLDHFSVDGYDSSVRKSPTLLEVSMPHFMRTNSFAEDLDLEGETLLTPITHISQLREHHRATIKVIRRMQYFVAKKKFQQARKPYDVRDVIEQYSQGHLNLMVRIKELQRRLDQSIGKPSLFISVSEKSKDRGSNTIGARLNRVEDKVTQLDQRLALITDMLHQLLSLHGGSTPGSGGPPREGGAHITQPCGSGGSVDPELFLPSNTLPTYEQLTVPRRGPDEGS
Short transient receptor potential channel 6 (Mus musculus), sequence (Q61143 whole entry, looked up): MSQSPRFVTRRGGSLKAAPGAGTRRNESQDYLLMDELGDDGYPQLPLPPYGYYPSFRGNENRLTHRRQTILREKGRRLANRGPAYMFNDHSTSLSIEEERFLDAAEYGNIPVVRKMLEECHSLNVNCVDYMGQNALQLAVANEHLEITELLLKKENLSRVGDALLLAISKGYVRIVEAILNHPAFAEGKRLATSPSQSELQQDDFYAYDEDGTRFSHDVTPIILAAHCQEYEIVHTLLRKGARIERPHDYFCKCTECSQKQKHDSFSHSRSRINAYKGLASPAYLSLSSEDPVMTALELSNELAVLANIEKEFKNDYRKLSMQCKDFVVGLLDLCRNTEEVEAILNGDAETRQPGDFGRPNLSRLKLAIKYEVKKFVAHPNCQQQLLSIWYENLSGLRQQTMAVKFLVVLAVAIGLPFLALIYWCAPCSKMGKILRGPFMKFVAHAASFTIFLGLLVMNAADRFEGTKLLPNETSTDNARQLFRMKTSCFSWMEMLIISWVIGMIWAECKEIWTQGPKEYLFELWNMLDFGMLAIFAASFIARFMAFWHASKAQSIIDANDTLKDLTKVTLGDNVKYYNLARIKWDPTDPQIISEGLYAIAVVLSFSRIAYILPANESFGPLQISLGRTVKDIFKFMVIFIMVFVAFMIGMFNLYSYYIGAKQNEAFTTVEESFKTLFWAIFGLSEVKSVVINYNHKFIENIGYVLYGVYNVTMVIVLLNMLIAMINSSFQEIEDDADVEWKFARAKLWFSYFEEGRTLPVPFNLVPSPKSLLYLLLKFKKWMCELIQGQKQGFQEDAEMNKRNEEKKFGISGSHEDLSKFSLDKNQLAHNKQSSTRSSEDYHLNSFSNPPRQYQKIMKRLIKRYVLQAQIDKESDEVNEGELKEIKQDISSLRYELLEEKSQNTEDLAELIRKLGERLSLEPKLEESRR

On to `CN(c1ccccc1)S(=O)(=O)c1ccc(Cl)c(C(=O)OCC(=O)NCc2ccco2)c1`, for which the compound was called inactive in experiment [1] and in [2]. The activity increase over 3SD of controls in experiment [3] was -5.5%. In experiment [4], the activation over 3SD threshold was -28.3%. The potentiation, less the hit threshold in experiment [5] is -1.3%. In addition, the activity over 3SD threshold in [6] is -38.2%.

Take `COc1ccc(-c2n[nH]c(C)c2-c2ccccc2OC)c(O)c1`: the compound was classed as inactive in [1], in experiment [2], in experiment [7], in experiment [8], in [9] and in experiment [10]. In addition, the result in experiment [11], in experiment [12], in experiment [13], in experiment [14], in experiment [15] and in experiment [16] was inactive. For the same compound, the call in experiment [17], in experiment [18], in experiment [19], in experiment [20], in experiment [21] and in experiment [22] was inactive. The result in experiment [23] was inactive. Besides, in [3], the activity increase over 3SD of controls was 28.7% (active). Besides, the activation over 3SD threshold in experiment [4] is 56.3% (active). In experiment [5], the potentiation, less the hit threshold is -12.6%. The activity over 3SD threshold in experiment [6] was -44.6%.

Consider `OCCNCc1cccc(OCc2ccccc2Cl)c1`, for which, in experiment [1], the Tl flux remaining, % of negative control (hits give low values) is 62% (active). The result in experiment [2] was inactive.

Take `CCOC(=O)NC(C(F)(F)F)(C(F)(F)F)P(=O)(c1ccccc1)c1ccccc1`: the compound was called inactive in [1] and in experiment [2]. The activity increase over 3SD of controls in [3] was -3.2%. Moreover, the activation over 3SD threshold in experiment [4] is -13.6%. For the same compound, the potentiation, less the hit threshold in [5] was -18.1%. Besides, the activity over 3SD threshold in [6] was -34.2%.

(Values after PubChem BioAssay.)
